# Source: PubChem BioAssay AID432 (Sanford-Burnham Center for Chemical Genomics, 2006)
# Out of some 64,000 compounds screened, about 15 (0.02%) were called active. How the calls were made is not given here. The list is a sample of the results. Potency and affinity values are given separately.
# Molecular target: Bcl-2-related protein A1 (Mus musculus) (UniProt Q07440)
# Assay: Bfl-1 inhibitors, primary screen, biochemical, fluorescence polarization, FITC-Bid, mouse (AID 432)
# Details: FITC-Bid BH3 peptide fluorescence polarization displacement; at 20 µM; hits give high values
# Sequence of Bcl-2-related protein A1 (Mus musculus) (Q07440 whole entry, looked up): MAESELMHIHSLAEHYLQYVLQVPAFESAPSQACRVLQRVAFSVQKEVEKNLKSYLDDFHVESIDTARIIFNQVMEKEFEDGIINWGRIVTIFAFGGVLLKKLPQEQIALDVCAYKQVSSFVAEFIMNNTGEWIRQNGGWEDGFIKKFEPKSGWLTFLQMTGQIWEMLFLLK
row,Compound,displacement
1,O=C(CN1C(=O)CC(c2ccco2)Sc2ccccc21)NCC1CCCO1 (stereo unspecified),-4.3% (inactive)
2,CCCN1CCN(C(=O)Cn2cccc2C(=O)c2ccccc2)CC1,-2.4% (inactive)
3,COC(=O)CCC(=O)Nc1ccc(NC(C)=O)cc1,0.3% (inactive)
4,COc1ccc(OC)c(S(=O)(=O)n2nc(-c3ccccc3)cc2N)c1,-0.3% (inactive)
5,COc1ccc(S(=O)(=O)n2nc(-c3cc(OC)c(OC)c(OC)c3)cc2N)cc1OC,3.4% (inactive)
6,CC(C)(C)Sc1nc(O)cc(=O)[nH]1,-4.4% (inactive)
7,CN(c1ccccc1)S(=O)(=O)c1cc(C(=O)N2CCN(c3ccccn3)CC2)ccc1Cl,-4.6% (inactive)
8,CC1CN(C(=O)c2ccc(C(=O)c3ccccc3)cc2)CC(C)O1 (stereo unspecified),-0.8% (inactive)
9,O=C1CC2CS(=O)(=O)CC2N1C1CCCCC1 (stereo unspecified),2% (inactive)
10,CCN(CC)S(=O)(=O)c1ccc(Cl)c(C(=O)NCC2CCCO2)c1 (stereo unspecified),-6.5% (inactive)
11,COc1nc(-c2ccccc2)ccc1-c1noc(-c2ccc(F)cc2)n1,-1.8% (inactive)
12,COc1cccc(-c2nc(-c3ccccc3)no2)c1,-9.1% (inactive)
13,COc1ccc(-c2ccc(-c3noc(-c4ccccc4)n3)c(OC)n2)cc1,-44.4% (inactive)
14,COc1cc(OC)cc(-c2nc(-c3cc4cc(C)ccc4nc3OC)no2)c1,-2% (inactive)
15,COCCNC(=O)C(c1ccccc1)N(Cc1cccs1)C(=O)Cn1nnc2ccccc21 (stereo unspecified),4.1% (inactive)
16,CCCCCOc1ccc(C(=O)NC(CCC)C(=O)O)cc1 (stereo unspecified),0.1% (inactive)
17,CCCn1nnc(NCc2ccc(OCc3cccs3)c(OC)c2)n1,1.2% (inactive)
18,CCCNC(=O)Nc1cc(C)on1,-15.6% (inactive)
19,N#Cc1cc2c(nc1SCC1COc3ccccc3O1)CCC2 (stereo unspecified),-4.2% (inactive)
20,O=C(CC(c1ccccc1O)N1CCCCC1)N1CCCCC1 (stereo unspecified),-9.2% (inactive)
21,COc1ccccc1-n1cnnc1SC1CCOC1=O (stereo unspecified),-0.5% (inactive)

row,Compound,displacement
1,O=C(CSc1nnnn1C1CCCCC1)Nc1cccc(NC(=O)c2ccco2)c1,6.6% (inactive)
2,Cc1c(C(=O)NCc2cccnc2)oc2c1C(=O)CC(C)(C)C2,-2.3% (inactive)
3,CCCc1[nH]nc2c1C(CCc1ccccc1)C(C#N)=C(N)O2 (stereo unspecified),-3.6% (inactive)
4,Cc1nc(SCC(=O)NCC2CCCO2)c2oc3ccccc3c2n1 (stereo unspecified),-3.4% (inactive)
5,CC(C)(O)c1nnn(-c2ccccc2)c1C(F)(F)F,-3% (inactive)
6,COc1cccc(CNCC(=O)N2C(C)CCCC2C)c1 (stereo unspecified),-0.5% (inactive)
7,CNC(=O)c1cc2ccc(OC)cc2oc1=O,-6.1% (inactive)
8,O=C1CCc2cc(S(=O)(=O)N3CCC(C(=O)NC4CCCc5ccccc54)CC3)ccc2N1 (stereo unspecified),-5.6% (inactive)
9,Cc1csc(-c2cnn(-c3ccccc3)c2NC(=O)c2ccccc2)n1,-3.3% (inactive)
10,COc1cccc(-c2nn(C)c3sc(C(=O)NCc4ccccn4)cc23)c1,3.4% (inactive)
11,COC(=O)c1ccc(NC(=O)C2C3C=CC(O3)C2C(=O)O)cc1 (stereo unspecified),1.3% (inactive)
12,Cc1cccc(-n2c(SCC(=O)N3CCCC3)nnc2-c2ccccn2)c1C,-5.2% (inactive)
13,CCC/C(O)=C1\C(=O)CC(C)(C)CC1=NCCO,2.8% (inactive)
14,O=S(=O)(c1ccc(Br)s1)n1cccn1,-3.1% (inactive)
15,O=C(Nc1nncs1)C1COc2ccccc2O1 (stereo unspecified),-5% (inactive)
16,O=C(NC(NCCCN1CCOCC1)(C(F)(F)F)C(F)(F)F)C1CCCCC1,-1.1% (inactive)
17,Cc1nc(NCCN2CCOCC2)c2nnn(Cc3c(F)cccc3Cl)c2n1,-1.3% (inactive)
18,CCOC(=O)/C(C#N)=C(\N)C(C)C(=O)Nc1ccccn1 (stereo unspecified),-3.2% (inactive)
19,CCOC(=O)CNC(=O)CSc1nc2cccnc2n1C1CCCCC1,-8.1% (inactive)
20,Cn1c(NC(=O)c2cc(Br)ccc2Cl)cc(=O)n(C)c1=O,-6.3% (inactive)
